The list is not random: actives were taken first. Their share in the collection is about 4.3%.
KKLEB tox: reduces viability of KKLEB cystic fibrosis airway cells; KKLEB CF airway cells viability, ATPlite luminescence, overnight; stronger effect = lower value; cells stimulated with P. aeruginosa culture filtrate; activity change (cytotoxicity), % at 5 µM; 360,000 compounds, 0.36% hits; AID 602141;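 active = corrected activity change at or below -50% at 5 µM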
Peg3 prom inh: reduces Peg3 promoter-driven luciferase expression in HeLa; HeLa PEG-Prom luciferase reporter, luminescence, overnight; inhibition, % at 20 µM; 360,000 compounds, 1.7% hits;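 active = inhibition of at least 50% at 20 µM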
HIF-2a inh: inhibitors of HIF-2a; 786-0 RCC cells HIF-2a reporter, luciferase luminescence, overnight; inhibition, % at 18.8 µM; 360,000 compounds, 0.72% hits;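 active = inhibition of the luminescence signal of 40% or more relative to plate controls, in a single-dose primary screen at 18.75 µM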
CHOP inhibitor: inhibitors of CHOP induction in ER stress response. CHO-K1 CHOP-promoter luciferase, tunicamycin-induced, 15-18 h. inhibition, % at 10 µM. 220,000 compounds, 3.8% hits;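 active = compounds that reduced the stress-induced luciferase reporter signal by more than about 70% of percent inhibition, limit read from the data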;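 also: 0% = tunicamycin plus vehicle and 100% = wells without tunicamycin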
CF NFkB inh: inhibitors of cystic fibrosis induced NF-kB | KKLEB NF-kB-GFP reporter, PAF-induced, GFP fluorescence overnight | inhibition, % at 5 µM | 360,000 compounds, 0.86% hits | AID 588850;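 active = at least 50% inhibition at 5 µM, scaled per plate between neutral and stimulator controls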;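 also: PAF is a Pseudomonas aeruginosa culture filtrate used as stimulus; plate controls were PAF-stimulated DMSO wells for no effect and unstimulated DMSO wells for full effect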
MITF TRPM1 inh: inhibitors of MITF-driven TRPM1 promoter in melanoma cells; AID 488899; inhibition, % at 12.5 µM; SK-MEL-5 TRPM1 promoter luciferase, 24 h; 330,000 compounds, 0.83% hits;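 active = mean inhibition across replicates of 60% or more, whatever share of single replicates reaches that level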
CHOP confirm: confirmation of CHOP induction inhibitors; 2,100 compounds, 45% hits; CHO-CHOP promoter luciferase reporter, tunicamycin-induced, luminescence; inhibition, % at 10 µM; shares compounds with CHOP inhibitor;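 active = mean of three repeat readings of reporter signal inhibition above a set limit, cut at about 70% in these data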;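 also: 0% = tunicamycin plus vehicle and 100% = wells lacking tunicamycin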
* = called active by the depositor; x = not tested or not shown.

SMILES	KKLEB tox	Peg3 prom inh	HIF-2a inh	CHOP inhibitor	CF NFkB inh	MITF TRPM1 inh	CHOP confirm
O=C1CCCCc2sc(Br)c([N+](=O)[O-])c2N1	7	7	20	105*	-13	32	19
CS(=O)(=O)N1CCN(c2ccccc2NC(=O)c2cc3ccccc3o2)CC1	-9	36	-3	x	-16	8	x
O=C(Nc1ccccc1)c1cc(C2CCCN(C(=O)C3CC3)C2)on1 (stereo not given)	0	23	25	x	-1	x	x
O=C1/C(=C/c2ccc(Cl)cc2)SC(=S)N1CCC(=O)N1CCCCC1CCO (stereo not given)	-12	39	4	x	19	6	x
O=[N+]([O-])c1cc2oc3c(c2c(C=NCc2ccccc2)c1O)CCCC3	20	11	20	99*	24	14	8
CCNC(=O)NC(=O)C(C)OC(=O)c1oc2ccccc2c1CSC1CCCCC1 (stereo not given)	1	25	9	99*	4	-1	-2
CCCOC(=O)c1ccc(Oc2c(-c3ccc(O)cc3O)n[nH]c2C)cc1	-5	39	15	105*	-4	8	69
O=C(c1ccc(C(F)(F)F)cc1)C1CCCN(C(=O)CN2C(=O)CSC2=O)C1 (stereo not given)	5	-90	-182	-20	-12	-43	x
Cc1ccc(/C=C/C(=O)NC2=NCCS2)cc1	-8	-195	-21	18	-1	-10	x
CCOC(=O)c1oc2ccc(S(=O)(=O)n3nc(-c4ccc(C)cc4)cc3N)cc2c1C	16	25	19	97*	8	10	56
CC(C)CC(NC(=O)c1ccc(Cl)cc1)C(=O)OCC(=O)c1ccc2c(c1)NC(=O)CO2 (stereo not given)	-6	84*	26	107*	2	56	74*
Cc1cc([N+](=O)[O-])nn1Cc1ccc(C(=O)N/N=C/c2ccc(F)cc2)cc1	-1	-8	-10	-13	7	-9	x
COc1ccc(C[C@H]2CN3C(=NC[C@@H]3Cc3ccc(O)cc3)N2CCNC(=O)c2ccc(C)c(Br)c2)cc1	-17	45	-4	12	21	24	x
CC(=O)OCC1O[C@@H](O[C@@H]2C[C@H]3C(C)(C)[C@H](OC(C)=O)CC[C@]3(C)[C@H]3CC[C@]45C[C@]4(CC[C@H]5[C@@H](C)C[C@@H](O)[C@H](O)C(C)(C)O)[C@@]32C)[C@H](O)[C@@H](O)[C@@H]1O (stereo not given in full)	x	x	x	106*	x	x	120*
COc1cccc2[nH]c3c(N4CCc5ccccc5C4)ncnc3c12	x	x	x	-30	x	x	x
CCc1nnc(NC(=O)c2sc3nc4c(cc3c2N)CCCCCC4)s1	5	-240	-213	105*	6	-46	2
CCc1ccc2[nH]c(=O)c(C(c3nnnn3Cc3ccco3)N3CCC(C)CC3)cc2c1 (stereo not given)	-2	20	16	99*	-3	0	77*
COc1ccccc1C(=O)Oc1ccc(C(C)C)cc1	9	-20	-14	99*	6	-36	118*
Cc1ccc(-n2sc3ccccc3c2=O)cc1	-3	-158	-147	106*	-7	-23	30
CC(C)[C@H](NS(=O)(=O)c1cccc(Cl)c1)C(=O)OCC(=O)NC(=O)CN1CCCC1=O	8	-3	12	x	-7	6	x
Cc1ccc(C(=O)c2c(C)oc3c2C(=O)C(=O)c2ccccc2-3)cc1	-16	101*	29	115*	78*	26	50
O=C(O)c1ccc(-c2nc3ccccc3s2)o1	-13	-11	-7	7	12	15	x
CS(=O)(=O)c1nc(-c2ccco2)cc(C(F)(F)F)n1	x	x	x	111*	x	x	122*
O=C(CNC(=O)c1cccc(Br)c1)N/N=C/c1cccs1	3	3	-5	x	-24	-2	x
COC(=O)c1ccc2c(=O)n(CCCCCC(=O)NCCNC(C)=O)c(=O)[nH]c2c1	3	17	17	10	-2	0	x
O/N=C/c1cc(Cl)ccc1OCc1ccccc1Cl	5	-1	-36	107*	4	4	30
O=C(Cn1c2c(sc1=O)C1c3ccccc3OCC1CS2)Nc1ccc(Cl)c(Cl)c1 (stereo not given)	-12	38	24	99*	31	-7	35
COc1ccc(C(=O)Nc2ccc(O)c3ccccc23)cc1OC	4	11	6	x	-17	14	x

Screens as filed in PubChem BioAssay.
